# PubChem BioAssay AID1851 (National Center for Advancing Translational Sciences (NCATS), 2009)
# Hit rate of the full screen: of about 16,000 compounds, about 5,100 (32%) were called active. Roughly 25% stayed inconclusive and do not appear here. Some of the results follow. A number with no mark means an inactive call. The call rests on the fitted dose curve; in most records, active means well fitted curve in the direction sought with a large enough effect; inconclusive means small, poorly fitted or top-dose-only effect, or effect the other way; inactive means no such curve, though single readings can be large or run the other way.
# Target: Cytochrome P450 3A4 (Homo sapiens) (UniProt P08684)
# Assay: Cytochrome panel assay with activity outcomes
# Details: recombinant CYP, pro-luciferin dealkylation, luminescence, p450-cyp3a4; series mostly up to 57.1 µM; activity, negative = inhibition: at the top concentration
# On the % scale 0 is the no-effect control and ±100 the full control effect.
# Cytochrome P450 3A4 (Homo sapiens), sequence (P08684 whole entry, looked up): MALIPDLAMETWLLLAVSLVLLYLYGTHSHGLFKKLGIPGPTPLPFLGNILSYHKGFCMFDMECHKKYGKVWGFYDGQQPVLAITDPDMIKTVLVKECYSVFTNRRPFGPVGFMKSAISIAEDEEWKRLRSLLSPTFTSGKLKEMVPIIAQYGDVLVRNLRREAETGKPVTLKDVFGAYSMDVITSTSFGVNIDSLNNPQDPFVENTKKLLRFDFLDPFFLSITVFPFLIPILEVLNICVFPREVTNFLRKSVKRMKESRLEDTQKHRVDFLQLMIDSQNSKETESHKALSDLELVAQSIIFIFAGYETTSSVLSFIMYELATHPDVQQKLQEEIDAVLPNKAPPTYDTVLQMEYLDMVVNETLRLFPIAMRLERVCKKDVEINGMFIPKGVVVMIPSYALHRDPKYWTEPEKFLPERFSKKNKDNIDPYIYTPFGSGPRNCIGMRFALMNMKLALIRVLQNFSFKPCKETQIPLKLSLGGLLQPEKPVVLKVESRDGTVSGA
Structure (SMILES),"activity, negative = inhibition",AC50
O=C(Nc1ccccc1N1CCOCC1)c1ccc([N+](=O)[O-])cc1,-2.07%,–
COc1cccc(-c2noc(Cn3nc(C)c([N+](=O)[O-])c3C)n2)c1,–,14.1 µM (active)
C=CCn1c(=O)c(C(=O)NCCN(CC)CC)c(O)c2ccccc21,-20.6%,–
CCn1c(SCC(=O)Nc2nc3ccc(C)cc3s2)nc2c(c1=O)SC(C)C2 (stereo not given),–,5.01 µM (active)
Cc1cnc(CNc2nc(-c3ccc(N(C)C)cc3)nc3ccccc23)cn1,–,5.01 µM (active)
CC(C)CO/N=C1/C[C@@H](O)[C@@H](O)[C@@H]2[C@@H]3C(=O)N([C@@H](C)c4ccccc4)C(=O)[C@H]3CC[C@@H]12,-29.6% [at 11.4 µM],–
Cc1cccc(OCCSCc2nc3ccccc3[nH]2)c1,–,7.08 µM (active)
O=C(Nc1cccc(F)c1)N1CCC2(CC1)CCN(C(=O)c1csnn1)CC2,-2.16%,–
O=C(O)[C@@H]1[C@H](C(=O)O)[C@H]2C(=O)C=C[C@H]1N2Cc1ccccc1,-7.47% [at 11.4 µM],–
CCS(=O)(=O)Nc1ccc(C2=NN(C(=O)c3ccco3)C(c3ccc(C)cc3)C2)cc1 (stereo not given),–,3.98 µM (active)
O=C(c1cc2sccc2n1Cc1ccccc1)N1CCN(c2nc3ccccc3s2)CC1,–,0.631 µM (active)
COCCNc1cc(-c2ccccc2CN(C)C)ncn1,-14.6%,–
CC(C)(C)C(=O)N1CCc2cc(-c3csc(N)n3)ccc21,–,8.91 µM (active)
CCC(=O)OCC(=O)[C@@]1(OC(=O)CC)[C@H](C)C[C@@H]2[C@H]3CCC4=CC(=O)C=C[C@]4(C)[C@]3(Cl)[C@@H](O)C[C@@]21C,-13.1% [at 25.6 µM],–
CN(C)c1ncc2nc(-c3ccc(F)cc3)c(=O)n(C)c2n1,18.7%,–
CC1(O)CC(=O)N(c2ccccc2)O1 (stereo not given),1.65% [at 2.29 µM],–
CN1CCN(C(=O)c2ccc(COc3ccc(C(C)(C)C)cc3)o2)CC1,-9.09% [at 2.29 µM],–
COc1ccc(S(=O)(=O)N/N=C(/C)c2cccc(NC(=O)c3ccccc3Cl)c2)cc1,–,2.24 µM (active)
O=[N+]([O-])c1ccc([C@@H](Nc2ccccc2)c2ccc3cccnc3c2O)cc1,-23.7% [at 11.4 µM],–
COc1cccc(Cn2c(=O)cnc3cnc(N4CCN(C)CC4)nc32)c1,–,15.8 µM (active)
O=C1c2ccccc2C(=O)c2c1ccc(C(=O)O)c2-c1ccc2ccccc2c1,-2.24% [at 11.4 µM],–
COc1ccc(CNc2ncncc2-c2cccnc2)c(OC)c1,–,0.501 µM (active)
C#CCSc1n[nH]c(-c2ccco2)n1,-10.2% [at 11.4 µM],–

Structure (SMILES),"activity, negative = inhibition",AC50
COC(=O)c1cc(NC(=O)N2c3ccccc3Sc3ccccc32)cc(C(=O)OC)c1,–,7.94 µM (active)
Cc1ccc(Sc2nc(-c3ccccc3)ccc2C#N)cc1,–,20 µM (active)
CNc1ncncc1-c1ccccc1C(F)(F)F,–,0.794 µM (active)
COc1ccc(-n2c(CNc3ccc(C)cc3)nnc2SCC(=O)Nc2nc(-c3ccccc3)cs2)cc1,–,3.16 µM (active)
CC(=O)Nc1ccc(-c2cc(C(=O)O)c3cc4ccccc4cc3n2)cc1,-8.77% [at 11.4 µM],–
CCCCC1(C)Nc2ccccc2-c2nc3ccccc3n21 (stereo not given),–,7.08 µM (active)
CN(C)c1nc(-c2ccccc2C(F)(F)F)nc2ccccc12,-23.4%,–
CCOC(=O)c1cc2c(C(F)(F)F)cc(-c3ccccc3)nc2o1,-1.96% [at 2.29 µM],–
COc1ccc(CC(=O)N2CCN(c3ccc(C4=NNC(=O)CC4C)cc3)CC2)cc1 (stereo not given),-9.27% [at 2.29 µM],–
CC(C)Nc1nc(Oc2ccc(Cl)cc2)cc(C(F)(F)F)n1,-8%,–
CC(=O)Nc1ccc(-c2cc(-c3ccc(NC(C)=O)cc3)nc(-c3ccccc3)n2)cc1,-4.31% [at 2.29 µM],–
COC(=O)[C@H](C)[C@@H]1C[C@@]1(C)[C@@H](NC(=O)OCc1ccccc1)c1ccccc1,–,10 µM (active)
Cc1sc2ccccc2[n+]1CCC(=O)O,-6.82% [at 11.4 µM],–
Cc1cccc(CNc2cc(-c3ccc(N(C)C)cc3)ncn2)c1,–,6.31 µM (active)
CC(=O)Nc1ccc(NC(=O)Cn2c(-c3ccc(F)cc3)cnc2SCC(=O)Nc2c(C)cccc2C)cc1,–,3.16 µM (active)
CC(C)(C)n1nc(-c2ccc(Cl)cc2)c2c(N)ncnc21,-12.7%,–
N[C@H](C(=O)O)[C@@H](O)c1cnc[nH]1,-12.3% [at 11.4 µM],–
Cc1ccc(C(=O)/C=C2\NCC(C)NC2=O)cc1 (stereo not given),-21.4%,–
c1ccc(Nc2ncncc2-c2ccc3c(c2)OCO3)cc1,–,0.794 µM (active)
CCCC1c2c(ccc3ccccc23)Oc2ccc3ccccc3c21,-11.1% [at 11.4 µM],–
Cc1ccc2c(c1)/C(=N/OC(=O)c1ccc(F)cc1)CCS2,24.5%,–
O=C1NCN(c2ccccc2)C12CCN(CCCC(c1ccc(F)cc1)c1ccc(F)cc1)CC2,-9.23% [at 25.6 µM],–
